The panel holds about 83,000 compounds, 20% with a hit somewhere; the sample as a whole holds those more often.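 Values shown are percent growth following 48 h exposure of cells in 96-well plates to a single concentration of compound; below 10 was considered active.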 Unmarked numbers belong to inactive results. Activity calls are given as the source filed them.

Here are results for 13 compounds from PubChem BioAssay (NCI).

Experiment in all cases: NCI-60 one-dose screen, 48 h (100 = growth as untreated, 0 = no growth, -100 = all killed)
Assay [1] has as its system SR leukemia. The note with it: 10 µM unless noted.
The test system of assay [2] is RPMI-8226 leukemia. The note with it: 10 µM unless noted.
The subject of assay [3] is OVCAR-8 ovarian. The note with it: 10 µM unless noted.
In assay [4] the test system is OVCAR-5 ovarian. The note with it: 10 µM unless noted.
Assay [5] concerns OVCAR-4 ovarian. The note with it: 10 µM unless noted.
The test system of assay [6] is SK-OV-3 ovarian. Particulars: 10 µM unless noted.
For assay [7], the system named is IGROV1 ovarian. The note with it: 10 µM unless noted.
Assay [8] deals with OVCAR-3 ovarian. The note with it: 10 µM unless noted.
Assay [9] relates to HS 578T breast. The note with it: 10 µM.
Assay [10] deals with NCI/ADR-RES ovarian. Particulars: 10 µM unless noted.

Consider `Clc1ccc2c(NCCNc3nc(N4CCCC4)nc4ccccc34)ccnc2c1`, for which the growth in assay [1] is -22.6% (active); in assay [2], -18.2% (active); in [3], 3.61% (active); in assay [4], 23.6%; in assay [5] it was -7.19% (active); in assay [6], -63.3% (active). Moreover, the growth in assay [7] is 3.56% (active); in [8], -65.8% (active); in assay [9], 19.9%; in [10], 60.2%.

`CCN1CCN(c2nc(C)cc(N(CCNc3ccnc4cc(Cl)ccc34)Cc3ccc4c(c3)OCO4)n2)CC1`: the growth is -35.2% (active) in assay [1]; -30.4% (active) in assay [2]; 16.1% in assay [3]; 78.2% in assay [4]; 34.1% in assay [5]; 74.8% in assay [6]. Further, the growth is 42.7% in [7], 20.9% in assay [8], 22.1% in assay [9] and 36.4% in assay [10].

Regarding `Cc1oc2c(C(=O)N/N=C\c3ccc(O)cc3O)c[nH]c2c1C`, the growth in assay [1] was 8.4% (active); in assay [2] it was 25.3%; in assay [3], 13.7%; in assay [4] it was 30.7%; in [5], 10.8%; in [6] it was 20.6%. Moreover, the growth in assay [7] is 24.1%; in assay [8] it was -16% (active); in [9], 58.2%; in [10], 1.19% (active).

As for `NC(=O)c1n[nH]n2c1nc(=O)c1c3c(sc12)CCCC3`, the growth was 101% in assay [1]; 94.2% in [2]; 101% in [3]; 111% in assay [4]; 118% in assay [5]; 105% in [6]. Further, the growth in [7] was 104%; in assay [8], 107%; in assay [9], 110%; in [10] it was 106%.

Turning to `C[N+](C)(CCOC(c1ccccc1)c1ccccc1)CC(=O)OCc1ccccc1`, the growth was 115% in assay [1]; 111% in assay [2]; 106% in assay [3]; 103% in assay [4]; 93.5% in assay [5]; 106% in assay [6]. Further, the growth in [7] is 106%; in assay [8] it was 103%; in assay [9], 108%; in assay [10] it was 105%.

As for `COc1cc(C(=O)NNC(=O)c2ccc(NC(=O)CCl)cc2)cc(OC)c1OC`, the growth in [1] was 45.8%; in assay [2], 97.8%; in assay [3], 82.2%; in [4], 170%; in assay [5], 88.4%; in assay [6], 99.1%. Moreover, the growth in [7] is 75.1%; in assay [8] it was 62.4%; in assay [9] it was 90.5%; in [10], 102%.

With `Cc1cc2c3c(cccc3c1)C(=O)c1ccccc1-2`, the growth in [1] is 96.6%; in assay [2], 109%; in assay [3], 107%; in assay [4], 100%; in [5], 94.8%; in assay [6], 107%. Besides, the growth in [7] was 90.5%; in assay [8], 90.2%; in assay [9], 99.6%; in assay [10] it was 77.9%.

Consider `Cc1ccc(-c2nc3ccc(Cl)cn3c2NC2CCCCC2)o1`, for which the growth in assay [1] is 54.3%; in [2], 51.1%; in assay [3], 92.7%; in assay [4] it was 108%; in assay [5] it was 71%; in assay [6], 72.1%. In addition, the growth in assay [7] is 62.1%; in [8], 89.7%; in [9], 88.2%; in assay [10], 86.2%.

As for `O=C(NO)c1ccc(Cn2c(=O)n(CCc3ccccc3)c(=O)c3ccccc32)cc1`, the growth was 20% in assay [1]; 25.8% in [2]; 20.2% in [3]; 76.5% in assay [4]; 19.2% in [5]; 26.3% in assay [6]. The growth was 41% in assay [7], 13.8% in assay [8], 68.9% in assay [9] and 57.5% in assay [10].

Turning to `Cc1cc(N(CCNc2ccnc3cc(Cl)ccc23)Cc2ccc3c(c2)OCO3)nc(N2CCCC2)n1`, the growth in [1] was -46.7% (active); in assay [2], -27.3% (active); in [3] it was 7.4% (active); in [4] it was 20.6%; in [5], -44.9% (active); in assay [6] it was 40.9%. The growth in assay [7] was -14.4% (active); in assay [8], -30.7% (active); in [9] it was 6.29% (active); in assay [10], 31.1%.

As for `OCCNC(=S)Nc1ccc(-c2nc(N3C[C@H]4CC[C@@H](C3)O4)c3cccn3n2)cc1`, the growth in [1] was 11.1%; in [2], 5.44% (active); in assay [3] it was -7.06% (active); in assay [4], -4.85% (active); in assay [5], -7.17% (active); in assay [6] it was -33.7% (active). The growth in assay [7] was -19.9% (active); in assay [8], -4.31% (active); in assay [9], -28.6% (active); in assay [10], 3.87% (active).

On to `COC(=O)[C@]12CC[C@@H](C)[C@H](C)[C@@H]1C1=CC[C@@H]3[C@@]4(C)C[C@@H](OC(=O)/C=C/c5ccccc5)[C@H](O)[C@@](C)(CO)[C@@H]4[C@H](O)C[C@@]3(C)[C@]1(C)CC2`, for which the growth in assay [1] was -18.4% (active); in [2], 9.79% (active); in [3] it was 14.6%; in assay [4], -27.6% (active); in assay [5], 23.3%; in [6], 41.9%. Moreover, the growth in assay [7] is 31.2%; in assay [8] it was -37.1% (active); in assay [9] it was -0.549% (active); in assay [10] it was 7.34% (active).

With `CCOc1ccc(N=C(C)Nc2ccc(OCC)cc2)cc1`, the growth is 84.5% in [1]; 116% in [2]; 106% in assay [3]; 104% in [4]; 104% in assay [5]; 121% in assay [6]. Moreover, the growth in [7] was 106%; in assay [8], 133%; in assay [9] it was 106%; in [10], 101%.
